# Source: the supplement of paper PMC6555819
# Experiments:
# Assay in all cases: PBM binding z-score (relative to random genomic background probes); higher = stronger binding; sequences stand for … in GC…GCGATTGACAGCGTAGAATGAAGG
# [1] = system: FXR:RXRa (NR concentration 270 nM, RXRa partner concentration 90 nM)
# Outline: (§1)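 Custom Agilent 4×180K protein-binding microarrays carried double-stranded probes. Their 34-nt variable regions held direct-repeat seeds, single-nucleotide variants, half-site ablations and random human genomic background sequences. Arrays were incubated 1 h with ligand-free nuclear receptor dimers in PBS pH 7.4, 2% milk, 0.02% Triton X-100, 1 mM DTT, 0.2 mg/mL BSA and 0.4 mg/ml salmon testes DNA. Antibodies against each partner (one per run) detected binding, and scanned fluorescence was regression-normalized. Binding z-scores use random background probes as reference.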
# [2] = system: LXRa:RXRa (NR concentration 270 nM, RXRa partner concentration 90 nM)
# Outline: as §1
# [3] = system: LXRa homodimer (NR concentration 270 nM)
# Outline: as §1
# [4] = system: LXRb:RXRa (NR concentration 270 nM, RXRa partner concentration 90 nM)
# Outline: as §1
# [5] = system: LXRb homodimer (NR concentration 270 nM)
# Outline: as §1
# [6] = system: PPARa:RXRa (NR concentration 270 nM, RXRa partner concentration 90 nM)
# Outline: as §1
# [7] = system: PPARg:RXRa (NR concentration 180 nM, RXRa partner concentration 90 nM)
# Outline: as §1
# [8] = system: PPARg:RXRa 270nM:90nM, anti-RXR (NR concentration 270 nM, RXRa partner concentration 90 nM)
# Outline: as §1
# [9] = system: PPARg:RXRa 30nM:10nM, anti-RXR (NR concentration 30 nM, RXRa partner concentration 10 nM)
# Outline: as §1
# [10] = system: PPARg:RXRa 90nM:30nM, anti-RXR (NR concentration 90 nM, RXRa partner concentration 30 nM)
# Outline: as §1
Sequence,PBM binding z-score [1],PBM binding z-score [2],PBM binding z-score [3],PBM binding z-score [4],PBM binding z-score [5],PBM binding z-score [6],PBM binding z-score [7],PBM binding z-score [8],PBM binding z-score [9],PBM binding z-score [10]
TCTTGTAGATCAATGGTTAAGAAAGCCGAAGCCT,0.494,0.359,-0.126,-0.0354,-0.123,0.608,0.23,2.48,3.07,2.99
ATTACAGGGTCACTAGGCCAGAGTAGGTACGAAT,6.12,4.57,0.484,3.59,1.62,5.94,8.17,6.86,3.45,5.84
ACTATTAGTTGAGACGAGGGCAACCCATAGGTTG,0.567,-0.017,-0.102,0.0689,0.34,0.296,0.846,0.162,0.398,0.326
CCTGCTGGGCCAAAGGTCATTGATTCCAATGCTC,5.24,5.14,3.92,4.66,0.872,5.78,9.98,8.99,8.27,9.45
GCGACTGGGGCAAAGCAGGTTTCCATAAGGTTGG,-0.319,-0.518,-0.852,-0.284,-0.53,0.542,0.609,0.674,-0.401,0.205
ATACCAAGGCGATCGTGAGGTCGTTGATACTAAC,0.659,0.195,0.46,0.571,-0.375,0.703,0.16,-0.337,-0.383,-0.191
CCGTCTGGGGCAAGGTTACCATAACGCACAGCCA,0.304,0.595,-0.295,0.486,-1.06,1.47,1.66,2.36,0.376,1.93
TCTCGGAGGACACGAAGGTCAGATCTTTCCAGAG,1.76,1.41,1.09,1.64,-0.544,1.98,0.475,1.77,2.61,2
AGAATGAGGTTACCAAAGATGAGGGAAACGCTTG,1.89,2.71,-0.269,1.35,-0.264,3.26,2.61,2.78,1.03,1.94
GCATATAGGTAATACAAGATGAAAGTCCGATTGT,0.0179,-0.186,-0.106,-0.218,-0.326,0.682,1.32,0.766,0.378,0.376
AGAATGATGTTATTAAGATCAGGGAATTGCGGTC,-0.0815,-0.447,6.67e-05,-0.339,-0.205,0.0831,0.179,-0.306,-0.179,-0.208
TCTAGCAGGCCAGAGCGTCACTCAAGAGGTACGG,-0.546,-0.726,-0.841,-1.08,-1.75,-0.0685,0.266,0.612,1.11,0.674
ATCTCTAGGTAAAGTTCAGTTAAAGATCGATAGA,1.31,2.28,1.98,1.67,1.22,2.39,3.27,4.32,2.38,3.95
